Compound activity deposited in PubChem by several laboratories.
HGIII-sPLA2 inh: Blocks human group III sPLA2 activity | AID 743126 | hit rate 0.56% among 370,000 | Q9NZ20 | QFRET BODIPY PC-A2 liposome hydrolysis, fluorescence | inhibition, % at 12.2 µM;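 active means inhibition above mean plus 3 SD of compounds lying within the high and low control bounds, cut at about 19% in these data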;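 further: 0% = median of test compound wells and 100% = no enzyme DMSO wells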
NadD block: blocks S. aureus nicotinate mononucleotide adenylyltransferase. hit rate 0.78% among 360,000. AID 602399. inhibition, % at 20 µM. purified NadD enzyme, colorimetric absorbance read-out; in the data active means inhibition above about 26%
ARNT-TACC3 inh: ARNT/TACC3 interaction disruption; hit rate 0.66% among 390,000; inhibition, % at 9.99 µM; Q9Y6A5; AlphaScreen His-ARNT PAS-B/GST-TACC3 binding, luminescence; TACC3 fragment carries E629A point mutation;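 active means mean inhibition of replicates at least 50% and at least half of replicates each reaching 50%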;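 further: 0% = complete ARNT plus TACC3 wells and 100% = ARNT alone without TACC3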
DAGLB inh: diacylglycerol lipase beta (human) inhibition. Q8NCG7. HEK293T DAGLB membrane lysate, EnzChek fluorogenic substrate. inhibition, % at 5.17 µM. hit rate 0.059% among 340,000; in the data active means inhibition above about 34%;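 further: 0% = enzyme with vehicle and 100% = wells lacking enzyme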
Target sequence (Q8NCG7 whole entry, looked up): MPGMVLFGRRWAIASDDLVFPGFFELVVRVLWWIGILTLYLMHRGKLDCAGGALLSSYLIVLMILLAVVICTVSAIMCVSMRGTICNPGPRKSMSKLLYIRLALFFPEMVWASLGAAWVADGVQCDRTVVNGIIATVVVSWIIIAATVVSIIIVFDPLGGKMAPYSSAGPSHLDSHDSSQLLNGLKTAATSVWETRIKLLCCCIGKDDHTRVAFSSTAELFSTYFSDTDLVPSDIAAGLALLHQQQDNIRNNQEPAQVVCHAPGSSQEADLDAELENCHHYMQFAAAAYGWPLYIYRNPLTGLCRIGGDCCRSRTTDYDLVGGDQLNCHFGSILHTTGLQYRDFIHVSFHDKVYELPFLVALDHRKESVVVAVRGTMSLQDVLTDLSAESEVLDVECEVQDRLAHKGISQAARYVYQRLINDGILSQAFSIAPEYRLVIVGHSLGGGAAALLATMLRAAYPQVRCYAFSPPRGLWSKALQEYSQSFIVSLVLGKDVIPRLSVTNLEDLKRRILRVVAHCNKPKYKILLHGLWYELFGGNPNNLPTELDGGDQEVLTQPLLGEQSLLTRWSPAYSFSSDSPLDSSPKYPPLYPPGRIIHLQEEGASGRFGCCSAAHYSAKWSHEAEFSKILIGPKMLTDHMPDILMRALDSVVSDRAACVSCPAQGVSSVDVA
Neddylation inh: inhibitors of human cullin neddylation; P61081+Q13564; TR-FRET cullin neddylation, biochemical; inhibition, % at 25 µM; hit rate 0.58% among 360,000; in the data active means inhibition above about 36%
* marks the source's active call; other numbers are inactive results; . = no result given; + = active, no number; ! = not confirmed by another sample. Compounds with a hit are over-represented: about 2% of the library has one in this group of screens.

SMILES	HGIII-sPLA2 inh	NadD block	ARNT-TACC3 inh	DAGLB inh	Neddylation inh
C[C@@H]1CC=C[C@H]2[C@H]1C(=O)N(Cc1ccccc1)[C@H]2c1ccc(/C=C/c2ccccc2)cc1F	-8	2	-1	-13	42*
O=C(CP(=O)(c1ccccc1)c1ccccc1)N/N=C/c1cc(Br)cc(Br)c1O	7	44*	0	2	.
[O-][n+]1c2ccccc2cc2ccccc21	6	-5	.	0	45*
Nc1cccc(-c2cccc3nncn23)c1	5	2	.	.	-10
CCNC(=O)Nc1ccc2c(c1)C(=O)N(C)[C@H]1CC[C@@H](CC(=O)N[C@H](C)c3ccccc3)O[C@H]1CO2	.	.	+	.	.
CC(=O)c1cccc(OCC(=O)c2cc(C)n(-c3cc(C)on3)c2C)c1	-12	-6	-4	0	0
O=c1c2ccccc2nc(SCc2ccccc2F)n1C1CCCC1	4	0	47*	2	-9
C[C@@H]1CN([C@@H](C)CO)S(=O)(=O)c2ccc(-c3ccncc3)cc2O[C@H]1CN(C)C(=O)CN(C)C	.	.	7	.	.
Cc1cc(=O)oc2cc(OCC(=O)N3CCOCC3)ccc12	-2	5	1	-2	11
Cc1ccc(/C=N/n2c(-c3ccccn3)n[nH]c2=S)o1	-2	2	91*	-2	0
CCOC(=O)/C(O)=C(\C#N)c1nc2ccccc2[nH]1	8	2	-1	-1	50*
O=C(N/N=C/c1cc([N+](=O)[O-])ccc1O)c1ccc(COc2ccc3c(c2)CCC3)o1	9	52*	0	2	-2
CC(=O)N/N=C/c1cc(C(C)(C)C)cc(/C=N/NC(C)=O)c1O	-17	-3	62*	.	28
CCCC(=O)Nc1ccc2c(c1)C(=O)N(C)[C@@H]1CC[C@@H](CC(=O)Nc3ccccc3)O[C@H]1CO2	.	.	4	.	.
CC(C)C(=O)N1CC[C@H]2[C@H](CCCN2Cc2cc(F)cc(F)c2)C1	1	.	.	.	.
COc1ccc2c(CC(=O)Nc3ccccc3OC)coc2c1	-4	1	-2	-2	-4
COc1cccc(NC(=O)c2cc(-c3ccco3)nc3ccccc23)c1	10	2	-2	0	38*
Cc1ccc(C(=O)Nc2nnc(CC(=O)N/N=C/c3ccncc3)s2)cc1	-20	15	-4	-5	14
CCCN(C)C[C@@H]1OCCCC[C@@H](C)Oc2ccc(NS(=O)(=O)c3cn(C)cn3)cc2C(=O)N([C@@H](C)CO)C[C@@H]1C	.	.	3	.	.
CCOc1ncccc1C(=O)OCC(=O)Nc1c(C)cccc1C	9	-5	-2	1	1
O=C(O)/C=C/C(=O)NCCc1ccccc1	12	-8	-6	-1	0
O=C1CCC(C(=O)OCC(=O)N2N=C3/C(=C\c4ccccc4)CCCC3C2c2ccccc2)N1 (configuration not stated)	-17	4	5	0	18
CC(=O)N(C)C[C@H]1Oc2cc(-c3ccncc3)ccc2S(=O)(=O)N([C@H](C)CO)C[C@H]1C	.	.	-3	.	.
O=C1C(Nc2ccccc2)=C/C(=N/S(=O)(=O)c2cccs2)c2ccccc21	.	1	-6	28	-53
O=C1O[C@@H](c2ccccc2)[C@@H](c2ccccc2)N2[C@@H](c3ccc(OCCO)cc3)[C@]3(C(=O)Nc4ccc(C#CC5=CCCCC5)cc43)[C@@H](C(=O)NC[C@H](O)c3ccccc3)[C@H]12	.	.	27	.	.
SMILES	HGIII-sPLA2 inh	NadD block	ARNT-TACC3 inh	DAGLB inh	Neddylation inh
C[C@@H]1CN([C@@H](C)CO)C(=O)c2cc(-c3ccc(F)cc3)cnc2O[C@@H]1CN(C)C(=O)C1CCC1	.	.	-10	.	.
O=C(C=P(c1ccccc1)(c1ccccc1)c1ccccc1)c1ccccc1-c1ccccc1C(=O)C=P(c1ccccc1)(c1ccccc1)c1ccccc1	-8	56*	16	5	1
COC(=O)c1ccccc1NC1=C/C(=N\S(=O)(=O)c2ccc(C(=O)O)cc2)c2ccccc2C1=O	.	47*	72*	19	-54
O=C(CCS(=O)(=O)c1ccccc1)Nc1nc(-c2ccccn2)cs1	-4	-4	65*	0	-2
CCS(=O)(=O)Nc1ccc2c(c1)C(=O)N(C)C[C@H](OC)[C@H](C)CN(C(=O)C1CCC1)[C@H](C)CO2	.	.	-3	.	.
COc1ccc(CN2C(=O)c3cccnc3C2=O)cc1S(=O)(=O)N1CC(C)CC(C)C1 (configuration not stated)	10	2	29*	1	-16
CCN1CCN(Cc2ccc(NC(=O)c3cc(NC(=O)C4=NN(c5ccccc5)C(=O)C4)cc(OC)c3)cc2C(F)(F)F)CC1	-4	33*	0	6	3
O=C(O)CN1C(=O)/C(=C2\C(=O)N(Cc3ccccc3Cl)c3ccccc32)SC1=S	-4	26*	4	1	-19
O=c1c(-c2ccccc2)c(O)c2cccc3c2n1CCC3	6	-1	-8	1	45*
CCOC(=O)c1ccc2c(c1)nc(SCC(=O)c1ccco1)n2CC	-10	-2	41	0	0
CC(C)C(=O)NC(c1ccccc1)c1cc([N+](=O)[O-])c2cccnc2c1O (configuration not stated)	12	11	0	25	-22
O=C(C[C@H]1C[C@H]2c3cc(NC(=O)Nc4ccccc4F)ccc3O[C@H]2[C@H](CO)O1)NCc1ccc2c(c1)OCO2	.	.	-1	.	.
O=c1cnnc(N/N=C/c2ccc3c(c2)OCO3)[nH]1	-1	1	15	0	-12
O=C(O)c1ccc(N=Nc2c(O)ccc3ncccc23)cc1	-17	-3	62*	13	-74
CO[C@@H]1CN(C)C(=O)c2ccc(NC(=O)c3nc4ccccc4s3)cc2OC[C@@H](C)N(Cc2ccccc2)C[C@H]1C	.	.	17	.	.
COc1ccc(NC(=O)N(C)C[C@H]2Oc3ccc(NC(=O)C4CCCCC4)cc3CC(=O)N([C@@H](C)CO)C[C@H]2C)cc1	.	.	-8	.	.
CN(C)c1ccc(Nc2nc(N)c3ccccc3n2)cc1	16	-6	50*	0	-2
Cc1ccc(C(=O)N/C(=C/c2ccco2)C(=O)NCCCn2ccnc2)cc1	-19	4	49*	-1	-5
CC(=NNC(=S)Nc1ccccc1)c1ccccn1	21*	-1	.	11	3
O=C(c1ccc(Cl)cc1Cl)N1CCN(c2ccc(N3CCOCC3)nn2)CC1	2	0	0	-4	52*
C=CCSC1=N/C(=C\c2ccc3c(c2)OCO3)C(=O)S1	4	7	5	-5	7
C/C(=N\NC(=O)c1c[nH]c2ccccc12)c1ccccn1	-2	-2	77*	0	4
Cc1ccc(C(=O)Nc2ccc3c(c2)C(=O)N(CC2CCCO2)C3=O)cc1 (configuration not stated)	3	-4	-17	-2	61*
CCN1CCN(Cc2ccc(NC(=O)c3ccc(C)c(NC(=O)C4=NN(c5ccccc5)C(=O)C4)c3)cc2C(F)(F)F)CC1	2	40*!	-4	6	3
O=C(c1cnn2c(C(F)(F)F)cc(-c3cccs3)nc12)N1CCCC1	3	-5	-7	-2	44*
